FAK inh: blocks human focal adhesion kinase activity. biochemical FAK kinase activity assay. Q05397. inhibition, %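 (tested at 7 µM)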. 97,000 compounds, 0.84% hits; in the data active = inhibition above about 19%
LYP inh 2: inhibitors of human LYP (PTPN22) phosphatase | Q9Y2R2 | recombinant LYP catalytic domain, DiFMUP fluorescence | inhibition, % at 2 µM | 96,000 compounds, 0.21% hits | AID 640;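 active = inhibition at 2 µM at or above a set limit, the screen mean plus 3 SD, cut at about 24% in these data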
Target sequence (Q9Y2R2 whole entry, looked up, the tested form may be a part): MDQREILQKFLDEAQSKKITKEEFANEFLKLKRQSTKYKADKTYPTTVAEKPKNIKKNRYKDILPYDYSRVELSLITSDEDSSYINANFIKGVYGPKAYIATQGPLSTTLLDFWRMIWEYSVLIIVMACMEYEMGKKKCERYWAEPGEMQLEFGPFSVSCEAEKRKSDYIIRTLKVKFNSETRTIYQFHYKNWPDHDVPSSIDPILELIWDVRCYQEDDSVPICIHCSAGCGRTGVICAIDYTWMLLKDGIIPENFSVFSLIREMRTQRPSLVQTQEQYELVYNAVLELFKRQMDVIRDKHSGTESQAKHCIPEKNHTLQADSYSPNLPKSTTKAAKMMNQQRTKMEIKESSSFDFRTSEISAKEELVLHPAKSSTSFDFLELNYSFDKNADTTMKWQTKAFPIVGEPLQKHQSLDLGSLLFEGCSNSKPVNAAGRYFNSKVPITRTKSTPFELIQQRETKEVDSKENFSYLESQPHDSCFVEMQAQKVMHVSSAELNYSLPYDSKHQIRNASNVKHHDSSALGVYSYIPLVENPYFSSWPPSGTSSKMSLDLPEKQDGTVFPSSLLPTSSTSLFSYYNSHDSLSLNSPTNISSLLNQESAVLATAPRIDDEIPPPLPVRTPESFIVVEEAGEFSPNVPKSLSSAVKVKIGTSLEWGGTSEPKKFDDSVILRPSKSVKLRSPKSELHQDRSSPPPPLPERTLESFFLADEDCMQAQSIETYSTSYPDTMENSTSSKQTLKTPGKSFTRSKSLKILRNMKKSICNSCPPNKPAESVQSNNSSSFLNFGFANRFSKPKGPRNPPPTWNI
LYP act: LYP (human) phosphatase activation; 96,000 compounds, 0.11% hits; Q9Y2R2; AID 697; activation, % at 2 µM; recombinant LYP, DiFMUP fluorescence; 0 = plate median, 100 = signal doubled;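 active = activation at 2 µM above a set limit, the mean plus 5 SD, cut at about 37% in these data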
ERa coact pot: enhances coactivator binding to human estrogen receptor alpha | TR-FRET ERalpha-LBD/SRC-Cy5 coactivator binding, 2 h; 100 = basal binding, no effect | coactivator binding (% of control), % at 25.6 µM | 86,000 compounds, 1.3% hits | AID 639; in the data active = activity above about 200%;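 note: binding measured in presence of low estradiol as agonist stimulus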
ERa SRC1 inh: ER-alpha (human) coactivator binding inhibition. TR-FRET ER-alpha LBD / SRC-1 peptide, estradiol-bound. AID 629. 86,000 compounds, 1.7% hits. inhibition, % at 25.6 µM. P03372; in the data active = inhibition above about 50%
ERb SRC1 inh: ER-beta (human) coactivator binding inhibition; 86,000 compounds, 1.3% hits; AID 633; Q92731; inhibition, % at 25.6 µM; TR-FRET ER-beta LBD / SRC1-Cy5 peptide binding; receptor agonist-loaded with 1 µM estradiol;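 active = compounds whose percent inhibition of the receptor-coactivator binding signal exceeds about 50% in the single-dose screen, limit read from the data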
Each line names hits and unclear results; the compound was inactive in the other large screens; [ ] = dose if it differs, or a comment. The list is not random: actives were taken first. Their share in the collection is about 3.4%.

COc1ccc(NC(=O)Cn2c(-c3ccccc3)cn(-c3ccc(C)cc3)c2=O)cc1	ERa coact pot 201
Cc1nn(Cc2ccc(Cl)cc2)c(C)c1NC(=O)c1cc(-c2ccc3c(c2)OCO3)on1	ERa SRC1 inh 69.9[fluorescence artefact?]
CC(C)=CCC/C(C)=C/CCC(C)NCCN1CCNCC1 (configuration not stated)	ERa coact pot 201[fluorescence artefact?]
O=C(Nc1ccc(S(=O)(=O)Nc2ncccn2)cc1)c1ccco1	none (no result: ERa coact pot, ERa SRC1 inh, ERb SRC1 inh)
CC(C)CCn1nnnc1C(C(C)C)N1CCC(C(N)=O)CC1 (configuration not stated)	none
CCc1ccc(C(=O)COC(=O)CNC(=O)c2ccco2)cc1	none (no result: FAK inh, LYP inh 2, LYP act)
Cc1cccc(NC(c2ccc(O)cc2)c2ccc3ccc(C)nc3c2O)n1 (configuration not stated)	ERa coact pot 320[fluorescence artefact?]
COCCNC(=O)c1c(N)n(/N=C/c2cccs2)c2nc3ccccc3nc12	ERa SRC1 inh 68
O=c1c2c3nc4ccccc4nc3n(-c3ccc4c(c3)OCCO4)c2ncn1C1CCCC1	none (no result: FAK inh, LYP inh 2, LYP act)
O=C1OC(Nc2ccc3c(c2)OCO3)c2ccccc21 (configuration not stated)	ERb SRC1 inh 52
Nc1[nH]n(-c2ccccc2)c(=O)c1N=Nc1ccccc1[N+](=O)[O-]	ERa SRC1 inh 88[fluorescence artefact?], ERb SRC1 inh 52
CC(NC(=O)C1CCCN(C(=O)N(C)C)C1)c1ccccc1 (configuration not stated)	none
Cn1cccc1-c1nc2ccc(NC(=O)c3ccco3)cc2[nH]1	none
CNc1ccc(Br)cc(C(=O)/C=C/c2ccc3c(c2)OCO3)c1=O	none (no result: ERa coact pot, ERa SRC1 inh, ERb SRC1 inh)
O=C(NC1CCCC1)C(c1ccc(Cl)cc1)N1CCc2ccccc21 (configuration not stated)	none
COCCNC(C)C(=O)Nc1ccc(Br)cc1 (configuration not stated)	none (no result: FAK inh, LYP inh 2, LYP act)
COc1ccc(N(C(=O)c2ccco2)C(C(=O)NC2CCCC2)c2ccc(N(C)C)cc2)cc1OC (configuration not stated)	none
CCOc1ccc(C(=O)N2CCSC2=S)cc1	none
C#Cc1ccc(C(=O)Nc2cc(C(N)=O)ccc2N2CCOCC2)cc1	ERa SRC1 inh 69[fluorescence artefact?]
COc1ccc(OCC(=O)NCCCN2CCOCC2)cc1	none
CCCCOC(=O)CSc1nc(N)c(C#N)c(-c2ccc(OC)cc2)c1C#N	ERa coact pot 239.8[fluorescence artefact?], ERa SRC1 inh 61.0[fluorescence artefact?]
COc1ccc(C(C(=O)NC2CCCC2)N(C(=O)c2ccco2)c2ccc3c(c2)OCO3)cc1OC (configuration not stated)	ERb SRC1 inh 57
COc1cc(NS(=O)(=O)c2ccc(Br)cc2)c(OC)cc1NC(=O)c1ccco1	none
O=C(Nc1ccncc1)c1cn(-c2ccccc2)nc1-c1cccs1	ERa coact pot 229[fluorescence artefact?]
Cn1nc([N+](=O)[O-])c2c(-c3nc4ccccc4s3)c(N)n(C3CCCCC3)c2c1=O	ERa SRC1 inh 93.4, ERb SRC1 inh 65.4
O=C(COC(=O)c1ccccc1NCc1ccco1)Nc1ccc2c(c1)OCO2	none
CC(=O)NC(C)C(=O)OCC(=O)Nc1ccc(Br)cc1 (configuration not stated)	ERa SRC1 inh 77.6
COc1ccc(S(=O)(=O)c2c(N)n(Cc3ccco3)c3nc4ccccc4nc23)cc1	ERa SRC1 inh 83[fluorescence artefact?], ERb SRC1 inh 78[fluorescence artefact?]
Cc1ccc2cc(CN(CCCO)S(=O)(=O)c3cccc4nsnc34)c(=O)[nH]c2c1	none
Cc1ccc(-c2nnc(-c3ccc(NC(=O)c4ccco4)cc3)o2)cc1	ERa coact pot 455.0
O=C(Nc1nc(-c2ccncc2)cs1)c1ccco1	ERa SRC1 inh 98.0[fluorescence artefact?]
Cc1nc(C(=O)N(C)C)nn1-c1cc(Cl)cc(Cl)c1	none (no result: ERa coact pot, ERa SRC1 inh, ERb SRC1 inh)
CCCCc1ccc(-c2nc(NC(=O)C3C4CCC(O4)C3C(=O)O)sc2C)cc1 (configuration not stated)	none (no result: ERa coact pot, ERa SRC1 inh, ERb SRC1 inh)
CCOC(=O)COc1cccc2c(=O)n(CC(=O)N3CCCc4ccccc43)ccc12	ERb SRC1 inh 50.6[fluorescence artefact?]
N#CCC(=N)N1CCN(c2ccccc2Cl)CC1	none (no result: ERa coact pot, ERa SRC1 inh, ERb SRC1 inh)
CCCCn1c(N)c(-c2nc3ccccc3s2)c2c([N+](=O)[O-])nn(C)c(=O)c21	none (no result: ERa coact pot, ERa SRC1 inh, ERb SRC1 inh)
CCOC(=O)CC(=O)CSc1nc(N)c(C#N)c(-c2ccc(F)cc2)c1C#N	none
CCOC(=O)N1CCN(C(=O)c2ccc(CN(c3ccccc3)S(C)(=O)=O)cc2)CC1	none
O=C1c2ccccc2C(=O)N1CCOCCN1C(=O)c2ccccc2C1=O	none
CCNc1nnc(-c2ccccc2OC)s1	ERb SRC1 inh 73[fluorescence artefact?]
CCOC(=O)CC1=C(C(=O)OCC)C(c2ccc(OC)c(OC)c2)C(C#N)=C(N)O1 (configuration not stated)	none
COc1cc(N2CCCC2)c(OC)cc1/C=c1/sc2nc3ccccc3n2c1=O	ERa SRC1 inh 96.8[fluorescence artefact?], ERb SRC1 inh 74.5[fluorescence artefact?]
COc1ccc(CC(=O)Nc2cc(C)c3c(=O)oc4ccccc4c3n2)cc1	ERa coact pot 243, ERb SRC1 inh 53[fluorescence artefact?] (no result: FAK inh, LYP inh 2, LYP act)
Cc1cc(NC(=O)CSc2nnc(-c3ccoc3C)o2)no1	none
Cc1cnn(-c2ccc3nnc(-c4ccc(Br)cc4)n3n2)c1	ERa coact pot 284[fluorescence artefact?] (no result: FAK inh, LYP inh 2, LYP act)
O=C1CC(=C2c3ccccc3-c3ccccc32)C(=O)N1CCCCN1CCN(c2ccccc2)CC1	LYP inh 2 45
CCSc1nnc(-c2ccc(OC)cc2)o1	none (no result: ERa coact pot, ERa SRC1 inh, ERb SRC1 inh)
O=C(COC(=O)c1ccccc1NC(=O)c1ccco1)Nc1ccc2c(c1)OCO2	ERa SRC1 inh 71[fluorescence artefact?]
CC1(C)Cc2cccc(OCC(=O)Nc3cccnc3Cl)c2O1	none
CCOC(=O)CNC(=O)CSc1ncnc2c1cnn2-c1ccc(Cl)cc1	ERa coact pot 206
Cc1nn(Cc2ccc(Cl)c(Cl)c2)c(C)c1NC(=O)c1cc(-c2ccc3c(c2)OCO3)on1	none
CCOC(=O)Cc1csc(NC(=O)CCCN2C(=O)c3ccccc3C2=O)n1	none
COc1ccc(OCC(=O)OCCN2C(=O)c3ccccc3C2=O)cc1	ERa SRC1 inh 59[fluorescence artefact?]
O=C1c2ccccc2C(Nc2ccc3c(c2)OCCO3)N1Cc1ccc2c(c1)OCO2 (configuration not stated)	none
CCCCNC(=O)Nc1ccon1	ERb SRC1 inh 99[fluorescence artefact?]
Cc1cccc(OCc2nnc(SCC(=O)Nc3ccc(C)c(C)c3)o2)c1	ERa coact pot 230
CCCCOc1ccc(-c2c(C#N)c(N)nc(SCC(N)=O)c2C#N)cc1	ERa coact pot 270.6[fluorescence artefact?]
COc1ccc(-n2cnnc2SCC(=O)c2cc(C)n(Cc3cccs3)c2C)cc1	ERa coact pot 248.1[fluorescence artefact?]
Cc1csc(SCC(=O)c2cc(C)n(Cc3cccs3)c2C)n1	none
Clc1ccc(Nc2nc(-c3ccncc3)cs2)cc1	ERa SRC1 inh 76
Cc1cc(C)nc(NS(=O)(=O)c2ccc(NC(=O)c3ccco3)cc2)n1	ERb SRC1 inh 68.8[fluorescence artefact?]
COc1cc2c3nnc(-c4ccc(F)cc4)c-3cn(Cc3ccc(C)cc3)c2cc1OC	ERa coact pot 591[fluorescence artefact?], ERb SRC1 inh 51[fluorescence artefact?]
O=C(c1cc(-c2cccs2)nc2ccccc12)N1CCN(S(=O)(=O)c2ccccc2)CC1	ERa coact pot 201[fluorescence artefact?]
